Source: PubChem BioAssay (NCATS)
Results filed as inconclusive are left out. Where a call stands in place of a potency, no number is given. Unmarked numbers belong to inactive results. Active and inactive are the calls of the source. Calls follow the shape of the dose curve; as a rule, active = well fitted curve in the direction sought with a large enough effect; inconclusive = small, poorly fitted or top-dose-only effect, or another doubt; inactive = no such curve, though single readings can be large; an effect the other way counts as inactive or inconclusive. Numbered stars: 1 amine (or outer) side, 2 acyl side, 3 side chain; on linkers, the order of the positions; unused ones are H or OH. Square brackets hold non-standard residues; d marks the D form. Peptide text beside a SMILES is read from it. X2 = CC(C)=CCc1cc(C(O)C(N[*:1])C(=O)[*:2])ccc1O

Tests used:
[1] = biological target: Cellular tumor antigen p53 (Homo sapiens) (UniProt P04637); experiment: Primary qHTS for small molecule compounds that upregulate eGFP-tagged delta133p53alpha (in N-terminal) cells. (AID 2060322); details: NCI-H358 eGFP-delta133p53alpha fluorescence, 24 h; activation: stronger effect = higher value; also: nearly all actives have a fitted effect of over 75% in size; also: potency is read from the fitted curve at half-maximal effect; as to activation: series mostly up to about 56 µM
Method in brief: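 NCI-H358 cells pre-induced 24 h with 10 ng/ml doxycycline to express N-terminal eGFP-delta133p53alpha, then dosed 24 h at 37C without doxycycline; fixed, Hoechst-stained, GFP intensity by laser scanning cytometry, normalized to DMSO (0%) and 57.5 uM 5-azacytidine (100%).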

[2] = biological target: Aldehyde dehydrogenase, mitochondrial (Homo sapiens) (UniProt P05091); experiment: qHTS for Inhibitors of the Aldehyde Dehydrogenase Family (ALDH2) Primary screen (AID 2061308); also: nearly all actives have a fitted effect of over 55% in size
[3] = biological target: Retinaldehyde dehydrogenase 3 (Homo sapiens) (UniProt P47895); experiment: qHTS for Inhibitors of the Aldehyde Dehydrogenase Family (ALDH1A3) Primary screen (AID 2061315)

Sequence of Cellular tumor antigen p53 (Homo sapiens) (P04637 whole entry, looked up): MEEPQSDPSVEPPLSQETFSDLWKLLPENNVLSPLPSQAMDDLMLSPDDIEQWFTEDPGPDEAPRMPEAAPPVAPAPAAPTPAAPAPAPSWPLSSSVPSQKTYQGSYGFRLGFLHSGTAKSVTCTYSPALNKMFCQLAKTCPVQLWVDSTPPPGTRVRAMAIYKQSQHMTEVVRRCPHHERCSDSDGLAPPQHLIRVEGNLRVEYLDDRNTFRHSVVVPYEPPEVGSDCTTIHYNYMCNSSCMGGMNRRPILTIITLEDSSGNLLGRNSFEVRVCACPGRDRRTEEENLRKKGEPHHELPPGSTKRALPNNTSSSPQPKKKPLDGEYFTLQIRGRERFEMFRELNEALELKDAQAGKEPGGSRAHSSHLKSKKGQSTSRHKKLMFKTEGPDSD

| SMILES | activation [1] [%] | Potency [2] | Potency [3] | Potency [1] |
| --- | --- | --- | --- | --- |
| C=C1CC[C@@H]2[C@](C)(CO[C@@H]3O[C@H](CO)[C@@H](O)[C@H](O)[C@H]3O)[C@H](O)CC[C@@]2(C)[C@@H]1C/C=C1/C(=O)OC[C@H]1O | -8.93 | inactive | inactive | – |
| COc1cc(C(C)=O)ccc1O[C@@H]1O[C@H](CO[C@@H]2OC[C@@H](O)[C@H](O)[C@H]2O)[C@@H](O)[C@H](O)[C@H]1O | 9.16 | inactive | inactive | – |
| C/C=C/C=C/C=C/C(=O)N(C)C(C(=O)NC(C)C(=O)N1CCCC1C(N)=O)C(C)C (configuration not stated) | 17.6 | inactive | inactive | – |
| C=C[C@H]1[C@H](O[C@@H]2O[C@H](CO)[C@@H](O)[C@H](O)[C@H]2O)OC=C(C(=O)OC)[C@H]1CC=O | -32.8 | inactive | inactive | – |
| COc1cccc(-c2cn(-c3ccc(CCN4CCC(O)CC4)cc3)c3ncnc(N)c23)c1 | – | inactive | inactive | 6.01 µM (active) |
| O=c1[nH]ccc2cc(OC3CCNCC3)ccc12 | -7.14 | inactive | inactive | – |
| C[C@@H]1C[C@@H](O)[C@@]23CO[C@]2(CO)C[C@@H](O)CC3[C@@]12CC(c1ccoc1)OC2=O (some centres not stated) | -7.14 | inactive | inactive | – |
| CC1(C)CC[C@]2(C(=O)O)CC[C@]3(C)C(=CCC4[C@@]5(C)C[C@@H](O)[C@H](O)[C@@](C)(CO)C5[C@H](O)C[C@]43C)[C@@H]2C1 (some centres not stated) | -19.8 | inactive | inactive | – |
| NCCOCCOCCNC(=O)Cc1ccc(Nc2nc(NCc3ccc(F)cc3)nc(NCC3CCCCC3)n2)cc1 | 2.33 | inactive | inactive | – |
| C=C(C(=O)O)C1CCC(C)C2CCC(=O)OC2(C)C1 (configuration not stated) | 18.8 | inactive | inactive | – |
| CC(C)(O)C1CC=C(C(=O)OC[C@H]2O[C@@H](Oc3cc(C(=O)O)cc(O)c3O)[C@H](O)[C@@H](O)[C@@H]2O)CC1 (some centres not stated) | -22.1 | inactive | inactive | – |
| CCOC(=O)c1ccc(OCCN2C[C@H](O)[C@@H](O)[C@H](O)[C@H]2CO)cc1 | -6.33 | inactive | inactive | – |
| CC(=O)OC1CC(C)(C(=O)O)CC2C3=CC(=O)C4C5(C)CCC(OC6OC(C(=O)O)C(O)C(O)C6OC6OC(C(=O)O)C(O)C(O)C6O)C(C)(C)C5CCC4(C)C3(C)CCC12C (configuration not stated) | -4.46 | inactive | inactive | – |
| O=C(/C=C/c1ccc(O)cc1)OCC1OC(O)C(OC2OC(CO)C(O)C(O)C2O)C(O)C1O (configuration not stated) | -13 | inactive | inactive | – |
| C/C=C(/C)C(=O)OC1C=C2C3C(C)C(C)C(OC(=O)C(C)C(C)O)CC3(C)CCC2(C)C2(C)CC(OC(C)=O)C3C(C)(C)C(O)C(=O)CC3(C)C12 (configuration not stated) | -17 | inactive | inactive | – |
| COc1cc(C2OCC3(O)C(c4ccc(O[C@@H]5O[C@H](CO)[C@@H](O)[C@H](O)[C@H]5O)c(OC)c4)OCC23O)ccc1O (some centres not stated) | -6.11 | inactive | inactive | – |
| CCCC(=O)O[C@@H]1[C@@H]2[C@@H](OC(C)=O)[C@]3(C)C(=O)[C@H]4[C@@H](OC(C)=O)C(C)(C)C[C@H]4[C@]3(C)C(=O)[C@@]2(OC(C)=O)C[C@@H]1C | -10.7 | inactive | inactive | – |
| CCC(CC)Nc1nc(C)c(-c2ccc(OC(F)(F)F)cc2OC)nc1OC | -3.57 | inactive | inactive | – |
| CC(=O)OC1CCC2(C)C(CCC3(C)C2CC=C2C4CC(C)(C)CCC4(C)CCC23C)C1(C)C(=O)O (configuration not stated) | 27.7 | inactive | inactive | – |
| CC1C(=O)OCC2=CC[N+]3([O-])CCC(OC(=O)C(C)(O)C1(C)O)C23 (configuration not stated) | 24.1 | inactive | inactive | – |
| C=C1CC[C@]2(C(=O)O[C@@H]3O[C@H](CO)[C@@H](O)[C@H](O)[C@H]3O)CC[C@]3(C)C(=CCC4[C@@]5(C)C[C@H](O)[C@@H](O[C@@H]6O[C@H](C(=O)O)[C@@H](O)[C@H](O)[C@H]6O)[C@](C)(C=O)C5CC[C@]43C)C2C1 (some centres not stated) | -11.6 | inactive | inactive | – |
| C=C1CCC2(OC1)OC1CC3C4CC=C5CC(O)CC(O[C@@H]6OC[C@H](OC(=O)C(O)C(C)CC)[C@H](O)[C@H]6O[C@@H]6O[C@@H](C)[C@H](O)[C@@H](O)[C@H]6O)C5(C)C4CCC3(C)C1C2C (some centres not stated) | 11.6 | inactive | inactive | – |
| C=C1C2(C)CC3C4(C)OC(C5OC56C4=CC(=O)OC6(C)C)C3(C)C13C(=O)OC(C)C3(O)C2=O (configuration not stated) | -9.92 | inactive | inactive | – |
| N#C[C@@H]1CCCN1C(=O)CNC12CC3CC(CC(O)(C3)C1)C2 | 15 | inactive | inactive | – |
| CO[C@@H]1[C@]2(O)C(=O)N3/C=C\C(C)(C)c4[nH]c5ccccc5c4/C=C\3C(=O)N2[C@]23[C@H](CO)C(C)(C)N2c2ccccc2[C@]13O | 8.4 | inactive | inactive | – |

| SMILES | activation [1] [%] | Potency [2] | Potency [3] | Potency [1] |
| --- | --- | --- | --- | --- |
| CC(CCC1(O)OC2CC3C4CC=C5CC(O[C@@H]6O[C@H](CO)[C@@H](O[C@@H]7O[C@H](CO)[C@@H](O)[C@H](O)[C@H]7O)[C@H](O)[C@H]6O[C@@H]6O[C@@H](C)[C@H](O)[C@@H](O)[C@H]6O)CCC5(C)C4CCC3(C)C2C1C)CO[C@@H]1O[C@H](CO)[C@@H](O)[C@H](O)[C@H]1O (some centres not stated) | 12.5 | inactive | inactive | – |
| Cn1c(=O)c(F)c(Nc2ccc(I)cc2F)c2c(=O)n(CC(O)CO)cnc21 (configuration not stated) | 14.3 | inactive | inactive | – |
| COc1c2c(c(C)c3c1C(=O)OC3)O[C@@]1(C)CCC3(C(C)(C)O)OC(=O)CC[C@]3(C)[C@H]1C2 (some centres not stated) | 4.58 | inactive | inactive | – |
| CC(C)=CCC[C@](C)(O[C@@H]1O[C@H](CO[C@@H]2OC[C@@H](O)[C@H](O)[C@H]2O)[C@@H](O)[C@H](O)[C@H]1O)[C@H]1CC[C@]2(C)[C@@H]1[C@H](O)C[C@@H]1[C@@]3(C)CC[C@H](O[C@@H]4O[C@H](CO)[C@@H](O)[C@H](O)[C@H]4O[C@@H]4O[C@H](CO)[C@@H](O)[C@H](O)[C@H]4O)C(C)(C)[C@@H]3CC[C@]12C | -8.33 | inactive | inactive | – |
| O=S(=O)(N[C@H]1CCCC[C@@H]1N1CCOCC1)c1ccc(Cl)cc1 | -16.3 | inactive | inactive | – |
| CC(C)=CCc1cc(C(O)C2NC(=O)CNC(=O)C(Cc3c[nH]c4ccccc34)NC(=O)C3CCCN3C(=O)CNC(=O)C(C(C)C)NC(=O)CNC2=O)ccc1O (configuration not stated) (cyclo(G[X2]GVGPW); configuration not given here) | -8.4 | inactive | inactive | – |
| O=C1OC(c2ccc(O)cc2)C(O)=C1Cc1ccccc1 (configuration not stated) | -3.82 | inactive | inactive | – |
| O=C(Nc1cccc2cccnc12)c1ccc(N2C(=O)[C@@H]3C4C=CC(C4)[C@@H]3C2=O)cc1 | 2.33 | inactive | inactive | – |
| CC12CC(c3ccoc3)OC(=O)C1CCC1(C)C2CCC(O)C1(C)O (configuration not stated) | 23.7 | inactive | inactive | – |
| CC(=O)N1c2ccccc2C2(O)CC3C(=O)NC(CC(C)C)C(=O)N3C12 (configuration not stated) | -32.8 | inactive | inactive | – |
| CC(=O)OC1C(O)C(C)=C(CCC(C)CC(=O)O)C2(C)CCCC(C)(C)C12 (configuration not stated) | 3.82 | inactive | inactive | – |
| C[C@@H](CC[C@@H]1[C@@]2(C)CCCC(C)(C)C2CC[C@@]1(C)O)CC(=O)O (some centres not stated) | -12.2 | inactive | inactive | – |
| O=C(O)c1cccc(-c2ccc(-c3cn(C(=O)N4CCCCC4Cc4ccccc4)nn3)cc2)c1 (configuration not stated) | -9.67 | inactive | inactive | – |
| CC(=O)OC1C(c2ccccc2)CCC(c2ccccc2)C1OC(C)=O (configuration not stated) | 1.53 | inactive | inactive | – |
| OC[C@H]1O[C@@H](OCCc2ccc(O)cc2)[C@H](O[C@@H]2OC[C@](O)(CO)[C@H]2O)[C@@H](O)[C@@H]1O | 1.79 | inactive | inactive | – |
| CC1(C=O)CCCC2(C)C1CCC13CC(CO)C(CCC12)C3 (configuration not stated) | -9.92 | inactive | inactive | – |
| Cc1c(N2C(=O)c3ccc(C(=O)O)cc3C2=O)c(=O)n(-c2ccccc2)n1C | -5 | inactive | inactive | – |
| CC(=O)O[C@H]1C[C@@H]2[C@]3(CC[C@]4(C)[C@@H](C5(C)CCC(C(C)(C)O)O5)[C@@H](O)C[C@@]24C)C[C@@]32CC[C@H](O[C@@H]3OC[C@@H](O)[C@H](O)[C@H]3O)C(C)(C)[C@H]12 (some centres not stated) | -4.46 | inactive | inactive | – |
| COc1ccc(CNCc2cccc3ccccc23)cc1 | -2.33 | inactive | inactive | – |
| C[C@]1(O)CC[C@@H]2C(C(=O)O)=CO[C@@H](O[C@@H]3O[C@H](CO)[C@@H](O)[C@H](O)[C@H]3O)[C@@H]21 | -11.5 | inactive | inactive | – |
| O=C(O)Cc1nn(Cc2nc3cc(C(F)(F)F)ccc3s2)c(=O)c2nccnc12 | -6.33 | inactive | inactive | – |
| CN1CCc2cc(Cl)c(O)cc2[C@@H](c2cccc3c2OCC3)C1 | -1.67 | inactive | inactive | – |
| Nc1nc(Nc2ccc(S(N)(=O)=O)cc2)n(C(=S)Nc2c(F)cccc2F)n1 | – | inactive | inactive | 2.13 µM (active) |
| CC(C)[C@@H](C(=O)O)N1Cc2c(cc(O)c3c2O[C@]2(C3)[C@H](C)CCC3C(C)(C)[C@H](O)[C@H](O)C[C@@]32C)C1=O (some centres not stated) | -16.8 | inactive | inactive | – |
